# Compound activity (PubChem)
# The full list was thinned out, with hits kept by preference.
# TDP1 cell CPT – qHTS for Inhibitors of human tyrosyl-DNA phosphodiesterase 1 (TDP1): qHTS in cells in presence of CPT. Potency, µM (highest dose often 46.2 µM), without a hit: at the top dose activity change, negative = growth inhibition, hits mostly inhibitors. actives 12% (n = 420,000). AID 686979, 2013. chicken DT40 Tdp1-/-;hTDP1 cells + 20 nM CPT, ATP luminescence, 48 h; also: potency is read from the fitted curve at half-maximal effect; nearly all actives have a fitted effect of over 55% in size
#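 Chicken DT40 Tdp1-/- cells stably complemented with human TDP1 were seeded at 400 cells/well in medium containing 20 nM camptothecin, exposed to pin-transferred compounds, and grown at 37 °C for at least 48 hr. Viability was read as ATP luminescence.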
# TDP1 cell noCPT – qHTS for Inhibitors of human tyrosyl-DNA phosphodiesterase 1 (TDP1): qHTS in cells in absence of CPT; DT40 Tdp1-/- hTDP1 cells, no CPT, ATP luminescence, 48 h; Potency, µM (top dose mostly 46.2 µM), for inactives: top-dose activity change, negative = growth inhibition, hits mostly inhibitors; actives 15% (n = 420,000); AID 686978, 2013; also: potency is read from the fitted curve at half-maximal effect; nearly all actives have a fitted effect of over 55% in size
#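 No-CPT arm: Tdp1-/-;hTDP1 DT40 cells (400/well) plus compounds, incubated ≥48 hr at 37 °C. Readout CellTiter-Glo luminescence.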
# 12-LOX inh – Primary qHTS assay for inhibitors of human arachidonate 12S-lipoxygenase (ALOX12): Round 2. Potency, µM (doses to about 108 µM), without a hit: at the highest dose activity change, negative = inhibition, usual class: inhibitors. purified 12hLO, xylenol orange hydroperoxide absorbance. actives 1.1% (n = 580,000). Polyunsaturated fatty acid lipoxygenase ALOX12 (Homo sapiens), P18054. AID 1671190, 2021; also: potency is read from the fitted curve at half-maximal effect
# Target sequence (P18054 whole entry, looked up): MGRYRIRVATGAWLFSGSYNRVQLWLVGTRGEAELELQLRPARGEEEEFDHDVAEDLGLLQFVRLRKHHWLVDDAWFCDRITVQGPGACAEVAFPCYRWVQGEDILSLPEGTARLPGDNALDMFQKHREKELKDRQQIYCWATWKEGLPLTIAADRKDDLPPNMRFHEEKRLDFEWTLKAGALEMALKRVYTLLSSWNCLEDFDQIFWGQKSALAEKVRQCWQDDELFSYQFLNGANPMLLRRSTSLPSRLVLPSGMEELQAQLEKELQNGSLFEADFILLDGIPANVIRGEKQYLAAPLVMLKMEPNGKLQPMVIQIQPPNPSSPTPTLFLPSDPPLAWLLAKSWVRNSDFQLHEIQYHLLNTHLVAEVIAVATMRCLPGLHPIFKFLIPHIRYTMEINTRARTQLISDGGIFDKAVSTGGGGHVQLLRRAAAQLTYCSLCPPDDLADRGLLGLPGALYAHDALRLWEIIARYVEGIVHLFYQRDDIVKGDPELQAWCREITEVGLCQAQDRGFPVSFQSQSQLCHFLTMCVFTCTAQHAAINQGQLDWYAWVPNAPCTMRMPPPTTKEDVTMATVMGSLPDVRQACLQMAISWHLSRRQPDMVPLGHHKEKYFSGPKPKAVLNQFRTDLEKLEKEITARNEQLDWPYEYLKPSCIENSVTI
#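 Purified human 12hLO at 150 nM in 25 mM Hepes, 0.01% Triton X-100, pH 7.0, preincubated 15 min at room temperature with compound. Reaction started with 40 uM arachidonic acid, 30 min at room temperature. Hydroperoxide measured by Fe-xylenol orange, 573/405 nm absorbance ratio.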
# HT1080NT lethal – qHTS for induction of synthetic lethality in tumor cells producing 2HG: qHTS for the HT-1080-NT fibrosarcoma cell line; HT-1080-NT fibrosarcoma viability, CellTiter-Glo ATP luminescence, 48 h; Potency, µM (titrated, usually from 46.1 µM), for inactives: top-dose activity, negative = less viability, hits mostly cytotoxic; actives 1.6% (n = 360,000); AID 686970, 2013;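 also: NT is the 2HG producing partner of a matched IDH1 knockdown line; potency is read from the fitted curve at half-maximal effect; 0% = DMSO-treated cells and -100% = media-only wells without cells; nearly all actives have a fitted effect of over 55% in size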
#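 HT-1080-NT fibrosarcoma cells (2HG-overproducing), 750 cells/well in RPMI with 5% FBS, dosed after 2 h and incubated 48 h at 37C. CellTiter-Glo luminescence normalized to DMSO and no-cell wells; concentration-response curves fitted and classed.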
# HT1080 IDH1KD tx – qHTS for induction of synthetic lethality in tumor cells producing 2HG: qHTS for the HT-1080-IDH1KD cell line; HT-1080 IDH1 knockdown viability, ATP luminescence, 48 h; Potency, µM (highest dose often 46.1 µM), without a hit: at the top dose activity, negative = toxicity, actives largely listed as cytotoxic; actives 2% (n = 360,000);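 also: potency is read from the fitted curve at half-maximal effect; 0% = DMSO wells and -100% = cell-free medium wells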
#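 After a 2 h attachment period, IDH1KD HT-1080 cells took pin-transferred compound for 48 h at 37 °C; ATP-based luminescence after 10 min room-temperature reagent incubation reported viability.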
# IL1B secr inh – qHTS for Inhibitors of Inflammasome Signaling: IL-1-beta AlphaLISA Primary Screen. actives 4.7% (n = 360,000). activity change, % at 57.5 µM. THP-1 LPS/ATP IL-1B secretion, AlphaLISA, 16 h; active compounds read low; in the data active = activity change below about -50%; inconclusive = mostly about -30% to -49%
#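 Secreted IL-1B measured by AlphaLISA bead assay after 16 h compound exposure of THP-1 cells; compounds (final up to 57.5 uM) added 1 h before LPS (250 ng/mL) and ATP (1.25 mM) stimulation; lower signal means less secretion.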
# An asterisk follows results filed as active; u = inconclusive; x = not tested or not shown. Unless noted, calls follow the shape of the dose curve; as a rule, active = well fitted curve in the direction sought with a large enough effect; inconclusive = small, poorly fitted or top-dose-only effect, or another doubt; inactive = no such curve, though single readings can be large; an effect the other way counts as inactive or inconclusive. Unless noted, % is scaled to controls: 0 for no effect and ±100 for the full control effect.
SMILES,TDP1 cell CPT,TDP1 cell noCPT,12-LOX inh,HT1080NT lethal,HT1080 IDH1KD tx,IL1B secr inh
CN(CC(=O)Nc1ccc(F)c(Cl)c1)Cc1nc2ccccc2c(=O)[nH]1,x,x,28.9%,x,x,x
COc1ccc(NC(=O)c2ccco2)cc1NC(=O)COc1ccccc1[N+](=O)[O-],-13.5%,-15.5%,0.0%,0.2%,u,17.8
CCCCNC(=O)C1(C)CCCCN1C(=O)c1ccc2ccccc2n1 (stereo not drawn),u,u,-15.5%,17.5%,4.9%,-6.0
C/C=C/c1ccc(OCC(=O)Nc2ccncc2)c(OC)c1,18.4µM*,u,9.3%,-26.3%,-21.3%,-9.9
CC1(C(=O)NCc2cccc(C(F)(F)F)c2)CCN1C1Cc2ccccc2C1 (stereo not drawn),u,20.6µM*,-0.1%,u,u,12.5
CCCn1c(-n2nc(C)cc2C)nc2c1c(=O)n(Cc1ccc(F)cc1)c(=O)n2C,x,x,-1.7%,x,x,x
COc1ccc(CCNC(=O)C2CCN(C(=O)c3ccccc3C)CC2)cc1,u,18.4µM*,0.0%,12.1%,9.9%,14.8
Cc1ccc(-c2cc(-c3ccc(C)o3)nc(N)c2C#N)cc1,14.6µM*,u,1µM*,-9.9%,-4.8%,-6.5
COc1cc(OC)cc(C(=O)NC(C)CNc2ccc(Cl)cc2[N+](=O)[O-])c1 (stereo not drawn),u,8.2µM*,-5.0%,-7.2%,-1.6%,-6.0
CC(C)OC(=O)C(C(=O)C(F)(F)F)c1cc(NS(=O)(=O)c2ccc3ccccc3c2)c2ccccc2c1O (stereo not drawn),23.1µM*,20.6µM*,x,8.2µM*,11.6µM*,-60.8*
CCCCCn1c(=N)n(CC(O)COc2ccccc2OC)c2ccccc21 (stereo not drawn),3.66µM*,5.8µM*,-8.2%,u,u,-58.8*
O=C1CN(c2nc(-c3ccsc3)nc3ccccc23)CCN1,x,x,-7.3%,x,x,x
O=C(Nc1ccc(Br)cn1)Nc1ccccc1Cl,x,x,-0.9%,x,x,x
Cc1cc(NC(=O)C2CCN(S(=O)(=O)c3cnc[nH]3)CC2)ccc1Br,-12.6%,u,0.0%,-22.6%,-17.0%,-56.7*
CCC(=O)Nc1ccc(C(=O)NN=C(C)C)cc1,x,x,-21.1%,x,x,x
COc1cc(C)cc2oc(=O)c(CC(=O)Nc3ccc4c(c3)OCO4)c(C)c12,x,x,-28.0%,x,x,x
C[C@H]1[C@@H]2[C@@H](O)C([C@H](C)C(=O)NCc3ccco3)CC[C@@]2(C)CC[C@@H]1NC(=O)c1ccccn1 (stereo partly drawn),x,x,2.6%,x,x,x
COC(=O)[C@@]1(Cc2ccc(F)cc2)[C@H]2c3cc(C(=O)N4CCCC4)n(CCCNc4ncc(C(F)(F)F)cc4Cl)c3C[C@H]2CN1C(=O)c1ccccc1,u,16.4µM*,x,-24.0%,-21.8%,0.0
Cc1cc(NC(=O)c2cc(-c3ccncc3)nc3ccccc23)ccc1Br,23.1µM*,u,-6.8%,2.9%,-20.5%,-50.3*
COc1cccc(N2CCN(C(=O)c3cc4c(=O)oc5ccc(C)cc5c4s3)CC2)c1,u,u,-23.5%,x,x,x
CCOC(=O)CSc1nc2cc3c(cc2c(=O)n1CCCCCC(=O)NCc1ccc(OC)cc1)OCO3,-26.9%,u,u,x,x,x
CCOC(=O)c1c(C)nc2ccc(C)cn12,-29.4%,u,-14.8%,8.3%,-2.2%,-11.8
Cc1cccc(NC(=O)c2ccc3nc(CCc4ccccc4)oc3c2)c1C,18.4µM*,u,-15.8%,x,x,x
O=C(c1ccccc1OCc1ccc(Cl)cc1)N1CCN(c2ccccn2)CC1,23.1µM*,u,1.1%,-18.5%,-7.5%,-18.3
COc1cc(C(=O)NC(C)CCc2ccccc2)cc(OC)c1OC (stereo not drawn),-5.8%,-5.2%,31.0%,-1.7%,-5.0%,2.6
SMILES,TDP1 cell CPT,TDP1 cell noCPT,12-LOX inh,HT1080NT lethal,HT1080 IDH1KD tx,IL1B secr inh
CCN(CC)CCCNC(=O)c1cc2c(=O)n(CC)c3ccccc3c2s1,u,u,-21.7%,u,u,-57.0*
CCOC(=O)C1CCCN(C(=O)c2cc(-c3ccc(F)cc3)nc3ccccc23)C1 (stereo not drawn),u,14.6µM*,0.8%,u,-8.6%,-13.6
Cc1cccc(C)c1N1C(=O)c2ccccc2NC(=O)C1C(=O)Nc1ccc(N2CCOCC2)cc1 (stereo not drawn),u,14.6µM*,-1.4%,-0.7%,9.1%,12.5
Nc1nc(NCc2ccccc2)nc(Nc2cccc(F)c2)c1[N+](=O)[O-],0.9%,u,-24.7%,0.6%,-2.0%,-6.1
CCCC[C@@H](C=O)NC(=O)[C@H](CC(C)C)NC(=O)[C@H](CC(C)C)NC(C)=O,1.26µM*,1.13µM*,6.6%,x,x,x
C=CCn1c(=O)c(C(=O)NCc2ccc3c(c2)OCO3)c(O)c2cc(OC)c(OC)cc21,u,18.4µM*,12.4%,20.4%,15.0%,-21.5
CC(=O)Nc1ccc(C)cc1S(=O)(=O)N1CCCCCC1c1sccc1C (stereo not drawn),x,x,-11.8%,x,x,x
CCOc1ccccc1C1NC(=O)N(CC(=O)Nc2cc(Cl)ccc2OC)C2=C1C(=O)OC2 (stereo not drawn),x,x,27.7%,x,x,x
CCCc1cc(=O)oc2cc(OCC(=O)NCCc3c[nH]c4ccccc34)ccc12,23.1µM*,16.4µM*,-27.4%,u,u,-21.4
C[C@H]1[C@@H](NS(=O)(=O)c2cccs2)CC[C@@]23CCCN2C(=O)CCC[C@@H]13,x,x,16.2%,x,x,x
O=C(NCc1nc2ccccc2[nH]1)C1=C[C@H](c2coc3ccccc3c2=O)C[C@H](OCCCCO)O1,20.6µM*,u,38.8%,0.0%,-0.9%,-26.2
